Only some compounds are listed: those with a hit (about 8% of all), similar ones and a draw of the others.
LASV entry inh: qHTS for Inhibitors of binding or entry into cells for Lassa Virus | actives 1.2% (n = 300,000) | Potency, µM (highest dose often 37.9 µM), hits mostly inhibitors | Lassa virus pseudotype entry inhibition, cell reporter; calls by dose curve; tested in HEK293 cells; further: nearly all actives have a fitted effect of over 50% in size
FMDV inh: High Throughput Screening for Foot and Mouth Disease Virus Antivirals. FMDV antiviral cell-based qHTS. Potency, µM (titrated, usually from 57.9 µM), hits mostly inhibitors. actives 1.2% (n = 410,000). AID 1159524, 2015; calls by dose curve; tested in HEK293T cells; further: read-out not given here; nearly all actives have a fitted effect of over 45% in size
SARS PLpro yeast: qHTS of Yeast-based Assay for SARS-CoV PLP. S. cerevisiae expressing SARS-CoV PLpro, growth rescue. Potency, µM (doses to about 32.9 µM), usual class: activators. actives 0.19% (n = 330,000). AID 485353, 2010; calls by dose curve; further: nearly all actives have a fitted effect of over 55% in size
HCV inhibitor: qHTS Assay for Inhibitors of Hepatitis C Virus (HCV); Huh7.5.1 HCVcc-Cre infection, luciferase reporter, 44 h; Potency, µM (highest dose often 41.8 µM), usual class: inhibitors; actives 3.4% (n = 340,000)
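Cells (1,000/well) were plated 4 h before compound, then infected with HCVcc-Cre virus (~0.5 moi). After 44 h further culture, infection was read as luciferase luminescence following a 15 min substrate incubation at room temperature.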
MARV entry inh: qHTS for inhibitors of binding or entry into cells for Marburg Virus; actives 1.8% (n = 300,000); Marburg virus pseudotyped entry inhibition, cell reporter; Potency, µM (highest dose often 37.8 µM), hits mostly inhibitors; calls by dose curve; tested in HEK293 cells
HCMV inh: qHTS Assay for inhibitors of the human cytomegalovirus (HCMV). AID 1259415, 2018. activity change, negative = inhibition, % at 57.5 µM. HFF cells, HCMV-luciferase reporter, 72 h; active compounds read low. actives 4.5% (n = 410,000); in the data active means activity change below about -60%; inconclusive means no clear call, values can overlap the other calls; inactive means above about -39%
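After 16 h attachment at 37C, HFF cells received test compound and HCMV-luciferase (1 PFU/cell); reporter luminescence read 72 h later, data normalized against buffer-only and known inhibitor Salinomycin.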
HCV inh confirm: qHTS Assay for Inhibitors of Hepatitis C Virus (HCV): Confirmation Assay for Cherry-picked Compounds. HCVcc-Cre infectious virus cell assay, luciferase, inhibition. AID 720575, 2013. Potency, µM (doses to about 41.8 µM), hits mostly inhibitors. actives 78% (n = 640). shares compounds with HCV inhibitor; further: nearly all actives have a fitted effect of over 80% in size
HCV cytotox: qHTS Assay for Inhibitors of Hepatitis C Virus (HCV): Cytotoxicity Counterscreen for Cherry-picked Compounds. shares compounds with HCV inhibitor. HCV host cell line cytotoxicity counterscreen. actives 22% (n = 640). Potency, µM (highest dose often 41.8 µM), actives largely listed as inhibitors;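 further: 44 h compound exposure; nearly all actives have a fitted effect of over 55% in size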
Numbers stand for hits; 0 = inactive; ? = inconclusive; - = no result shown; [ ] = another dose, or the depositor's remark. Unless noted, the call rests on the fitted dose curve; in most records, active means well fitted curve in the direction sought with a large enough effect; inconclusive means small, poorly fitted or top-dose-only effect, or another doubt; inactive means no such curve, though single readings can be large; an effect the other way counts as inactive or inconclusive.

SMILES	LASV entry inh	FMDV inh	SARS PLpro yeast	HCV inhibitor	MARV entry inh	HCMV inh	HCV inh confirm	HCV cytotox
O=C(OCC12CC3CC(CC(C3)C1)C2)c1ccc(NCc2cc(O)ccc2O)cc1	4.5µM	18µM	-	1.6µM	?	-77	4µM	10µM
CNC(=S)N/N=C/c1cc(Br)c(OCc2ccncc2)c(OC)c1	-	0	0	0	-	0	-	-
OCC1OC(n2cnc3c(=S)nc[nH]c32)C(O)C1O (centres undefined)	-	0	-	-	-	-	-	-
CCCCN(C(C)=O)c1ccc2c(c1)C1CC2CCN1C(=O)OCc1ccccc1 (centres undefined)	-	40µM	-	3.5µM	-	?	4µM	7.9µM
COc1ccc(NC(=O)c2ccccc2OCc2c(C)noc2C)cc1OC	0	0	0	?	0	0	?	0
COc1ccc(Cn2cnc3c(NS(C)(=O)=O)c(C)c(C)cc32)cc1	0	?	0	3.2µM	0	0	0.011µM	0
CCOC(=O)N1CCN(C(=O)CSCC(=O)Nc2nc(-c3ccc4c(c3)OCO4)cs2)CC1	0	?	0	?	?	-	16µM	0
c1ccc2c(c1)nc(-c1ccncc1)n2CCNc1nc(CN2CCCCC2)cs1	-	0	0	0	-	0	-	-
COc1ccc(Cl)cc1NC(=O)C(=O)NCc1ccc(Cl)cc1	0	?	-	-	-	0	-	-
O=C(Nc1ccc2[nH]ccc2c1)c1ccc(F)cc1	-	0	0	0	-	0	-	-
Nc1ccccc1C#Cc1ccc([N+](=O)[O-])cc1	?	0	-	?	?	0	1.8µM	0
Cc1sc(NC(=O)Cc2ccc3c(c2)OCO3)nc1-c1ccc2c(c1)CCN2C(=O)c1cccc(F)c1	0	?	0	4µM	?	?	3.5µM	?
CCOC(=O)c1ccc(NC(=S)N(CCCN2CCCC2)Cc2cccs2)cc1	-	0	0	?	?	0	?	0
Cc1nn(CC(=O)NCCCN2CCC(N3CCCCC3)CC2)c(=O)c2cc(-c3ccccc3)nn12	-	0	0	4µM	-	?	25µM	0
COc1cc(Cl)c(C)cc1N1C(=O)[C@@H]2C[C@H]1CN2Cc1ccccn1	-	0	-	-	-	-	-	-
C[C@@H](CSc1ccc(Br)cc1)CN1CC[C@H](NC(=O)OCc2ccccc2)CCC1=O	-	25µM	0	4.5µM	-	0	14µM	0
O=C(CCSc1ccccc1)Nc1ccc(S(=O)(=O)N2CCOCC2)cc1	0	0	0	0	0	0	-	-
C=C(C(=O)O)C(CCCCCC)C(=O)O (centres undefined)	-	0	0	0.63µM	-	0	0	0
CCN1C(=O)N/C(=C/c2ccc(C)o2)C1=O	0	0	0	0	0	0	-	-
COc1cccc(NC(=O)Nc2ccc(Cc3ccncc3)cc2)c1	0	0	0	?	?	?	?	0
N#C/C(=C\c1ccccc1[N+](=O)[O-])C(=O)NCc1ccccc1	0	0	0	0	0	0	-	-
Cc1ccc(-n2nnnc2SCCNS(=O)(=O)c2ccccc2)cc1C	0	-	0	?	?	0	14µM	0
COc1ccc(-c2cc(-c3ccccc3)c(C#N)c(SCC(=O)Nc3ncc(C)s3)n2)cc1	0	0	?	4.5µM	?	0	20µM	0
CCN(CC)CCOC(=O)C(c1ccccc1)C1CCCCC1 (centres undefined)	-	0	0	?	-	?	14µM	0
CCn1c(-c2ccccc2F)nc2cc(NC(C)=O)cc(C(=O)N3CCC[C@H]3C(=O)OC)c21	-	0	-	-	-	-	-	-
SMILES	LASV entry inh	FMDV inh	SARS PLpro yeast	HCV inhibitor	MARV entry inh	HCMV inh	HCV inh confirm	HCV cytotox
COc1cc(C(=O)Nc2ccc3c(c2)Cc2ccccc2-3)cc(OC)c1OC	0	0	0	?	?	0	-	-
CC(C)CCn1nnc2sc(-c3ccccc3)cc2c1=O	?	0	-	-	?	0	-	-
CC(C)N1CCC(N2CCN(Cc3ccc(-c4ccccc4Cl)o3)CC2CCO)CC1 (centres undefined)	?	0	0	4µM	?	0	6.3µM	0
CCOc1ccc(CNc2ccc(N3CCCC3)cc2)cc1	0	0	0	0	0	0	-	-
COC(=O)C1=C2CCO[C@@H]2[C@H]2[C@@H](C)[C@H](OC)c3ccccc3[C@H]12	?	-	-	-	0	-	-	-
CCc1nnc(SCc2cc(C)ccc2C)c2cc3sc(C)cc3n12	0	0	-	-	-	0	-	-
Clc1ccc2c(NCc3ccccc3)ccnc2c1	?	?	0	5.6µM	?	-74	10µM	?
c1coc(CNc2nc3nonc3nc2NCc2ccco2)c1	0	?	0	?	?	-72	2.2µM	0
O=C(NC(Nc1ncc(S(=O)(=O)c2ccc([N+](=O)[O-])cc2)s1)(C(F)(F)F)C(F)(F)F)c1ccc(Cl)cc1	?	?	0	4.5µM	3.2µM	-96	4.4µM	7.9µM
CCCCCN1C(C(=O)c2ccccc2)=C(NC(=O)c2ccc(C)cc2)c2ccccc2S1(=O)=O	0	0	-	-	?	0	-	-
COC(=O)c1cc(C(=O)c2ccc(Cl)cc2)n2c(=O)/c(=C\N(C)C)sc12	0	0	0	2.8µM	0	0	7.9µM	0
COc1ccc2c3c(c(=O)oc2c1)[C@H]1O[C@](c2ccsc2)(Cc2ccccc21)O3	-	-	-	-	0	-	-	-
CC1(C)SC(=S)N(/N=C/c2cccnc2)C1N(O)C(=O)NC1CCCCC1 (centres undefined)	0	0	0	7.9µM	0	0	11µM	0
COCCn1ccc2c(OCC(=O)Nc3cccc(OC)c3)cccc2c1=O	0	?	-	-	-	0	-	-
COc1ccc(C(CNC(=O)c2cccc([N+](=O)[O-])c2)N2CCOCC2)cc1 (centres undefined)	0	0	-	-	0	0	-	-
COc1cc(C2C(C#N)=C(C)NC3=C2C(=O)CC(C)(C)C3)ccc1OCCO (centres undefined)	0	0	0	?	0	0	-	-
CCc1ccc(C(CNC(=O)c2ccc3c(=O)n(-c4ccccc4F)c(=S)[nH]c3c2)N(C)C)cc1 (centres undefined)	-	?	0	5µM	?	?	1.4µM	31µM
CCOc1cc(/C=C2/SC(=S)NC2=O)ccc1OC(=O)c1ccco1	0	0	0	3.5µM	0	0	0	0
CCC(=C(c1ccc(O)cc1)c1ccc(OCCN(C)C)cc1)c1ccccc1	-	0	-	-	-	0	-	-
COC(=O)c1c(NC(=O)c2ccn(C)n2)sc2c1CCC2	-	0	0	2.8µM	-	0	0.89µM	0

Source: PubChem (National Center for Advancing Translational Sciences (NCATS))
